According to ChEMBL document CHEMBL1201862, “PubChem BioAssay data set” (2004):
Potency and affinity values are given separately. Only a part of the results of these assays is listed, not drawn at random.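 Where inhibition never reached the appropriate level, the endpoint shown equals the highest concentration tested. Otherwise, values were interpolated linearly from a five-concentration, 48-hour dose response in 96-well plates. The concentration for 50% growth inhibition is given as GI50.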

Tested on: KM-20L2
Assay: NCI tumour cell line growth inhibition, 48 h

CADMIUM DICHLORIDE, CHEMBL1458880
GI50: 100 µM
